# High-throughput results as filed in PubChem BioAssay.
# Most compounds without a hit are left out; they make up all but 7.4% or so of the library.
# Rab9 prom act = activators of Rab9 promoter; actives 2.8% (n = 320,000); Potency, µM (highest dose often 9.22 µM), for the others: top-dose activation, negative = inhibition, hits mostly activators; Huh7 Rab9 promoter-luciferase reporter, luminescence, 24 h; AID 485297; also: % of control where 0% means no effect; nearly all actives have a fitted effect of over 60% in size
#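 Measured in stably transfected Huh7 cells bearing a Rab9 promoter–luciferase construct: 24 h compound treatment at 37 °C, followed by luminescence detection.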
# SMN2 splice enh = increases expression of the SMN2 splice variant; HEK293 SMN2-luciferase splicing reporter, luminescence, 30-36 h; Potency, µM (top dose mostly 46.1 µM), for the others: at the top dose activity change, positive = activation, actives largely listed as activators; actives 2.8% (n = 210,000); also: % of control where 0% means no effect; nearly all actives have a fitted effect of over 55% in size
#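 qHTS luciferase splicing reporter: luminescence rises when SMN2 exon 7 is included in transfected HEK293 cells. Compound exposure lasted 30-36 h at 37C, with 4.5 mM final sodium butyrate as control, followed by a ONE-Glo read.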
# FLuc modulator = counter-screen for miR-21 project: firefly luciferase inhibitors or activators | P08659 | purified FLuc, Km substrates, luminescence inhibition | Potency, µM (titrated, usually from 57.5 µM), for the others: at the top dose activity change, negative = inhibition, usual class: inhibitors | actives 6.9% (n = 360,000) | AID 588342;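 also: plate controls were vehicle for no effect and reference inhibitor for full effect; nearly all actives have a fitted effect of over 55% in size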
# Target sequence (P08659 whole entry, looked up): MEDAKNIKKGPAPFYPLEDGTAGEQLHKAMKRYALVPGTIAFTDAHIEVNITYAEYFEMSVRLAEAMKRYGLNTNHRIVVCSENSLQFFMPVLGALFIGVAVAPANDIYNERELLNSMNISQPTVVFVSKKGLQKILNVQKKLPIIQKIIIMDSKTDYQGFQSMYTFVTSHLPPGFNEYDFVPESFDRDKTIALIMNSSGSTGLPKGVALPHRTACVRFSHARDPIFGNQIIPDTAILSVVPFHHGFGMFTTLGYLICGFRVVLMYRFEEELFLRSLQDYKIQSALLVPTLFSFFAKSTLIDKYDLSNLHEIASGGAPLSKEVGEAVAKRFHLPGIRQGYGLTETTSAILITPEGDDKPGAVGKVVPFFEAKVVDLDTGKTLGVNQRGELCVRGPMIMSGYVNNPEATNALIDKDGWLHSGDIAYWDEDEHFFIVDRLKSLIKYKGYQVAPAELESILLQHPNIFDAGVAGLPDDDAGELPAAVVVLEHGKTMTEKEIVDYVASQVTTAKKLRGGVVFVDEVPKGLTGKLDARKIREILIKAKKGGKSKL
#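 Biochemical qHTS of compounds, final roughly 60 µM downward over six points, against 10 nM purified firefly luciferase using Km concentrations of substrates (10 uM D-luciferin, 10 uM ATP) in Tris acetate pH 7.5 buffer; luminescence output.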
# NPC1 promoter act = NPC1 promoter activation. Huh7 NPC1 promoter luciferase reporter, 24 h. Potency, µM (doses to about 9.22 µM), for the others: at the highest dose activation, usual class: activators. actives 2.4% (n = 320,000); also: % of control where 0% means no effect; nearly all actives have a fitted effect of over 60% in size
#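 Stable NPC1-promoter luciferase Huh7 line; cpd (DMSO) 24 h, 37 °C, 5% CO2; Amplite luciferase reagent 10 min RT; luminescence readout. qHTS format.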
# ELG1 genotox = genotoxicity induction in ELG1-luciferase HEK293T cells | Potency, µM (titrated, usually from 46 µM), for the others: at the top dose activity change, positive = activation, usual class: activators | HEK293T ELG1-luciferase reporter, luminescence, 16 h | actives 1.3% (n = 330,000); also: % of control where 0% means no effect; nearly all actives have a fitted effect of over 60% in size
#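 Step 1: seed 2,000 HEK293T ELG1-luciferase cells per well. Step 2: add compound or DMSO, incubate 16 hr at 37 °C. Step 3: ONE-Glo, 30 min at room temperature, read luminescence.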
# An asterisk follows results filed as active; ? = inconclusive; . = no result given; [ ] = remark or other dose. Calls follow the shape of the dose curve; as a rule, active = well fitted curve in the direction sought with a large enough effect; inconclusive = small, poorly fitted or top-dose-only effect, or another doubt; inactive = no such curve, though single readings can be large; an effect the other way counts as inactive or inconclusive. Potency is read from the fitted curve at half-maximal effect.
SMILES,Rab9 prom act,SMN2 splice enh,FLuc modulator,NPC1 promoter act,ELG1 genotox
CCSc1nnc(NC(=O)c2cccs2)s1,?,22%,19µM*,?,-15%
CCS(=O)(=O)Nc1cc(-c2cn3ccc(C)cc3n2)ccc1C,.,?,12µM*,.,.
Cn1cccc1-c1cc2n(n1)CCC(=O)N2CCCC(=O)NCc1ccc(F)cc1,.,.,-2%,.,.
Cc1ccc(NC(=O)c2sc3ncnc(N(C)C4CCCCC4)c3c2C)cc1,.,.,-7%,.,.
CCN(CC)c1ccc(NC(=O)CCCN2C(=O)C(c3ccccc3)Oc3cccnc32)c(C)c1 (configuration not stated),.,.,-7%,.,.
CC1(C(=O)OCC(=O)c2c[nH]c3ccccc23)CC1(Cl)Cl (configuration not stated),3.2µM*,?,6.7µM*,4µM*,?
CC(=O)c1cccc(OCc2cc(C(=O)NCCC3=CCCCC3)no2)c1,?,.,9.5µM*,2.5µM*,?
COc1ccc(-c2noc(-c3ccc(NC(C)c4ccccc4)c([N+](=O)[O-])c3)n2)cc1OC (configuration not stated),.,.,11µM*,.,.
Cc1cc(C)cc(C(=O)Nc2nc3ccccc3[nH]2)c1,?,.,11µM*,2.5µM*,?
C[C@H]1CC(C)(C)C[C@@](OCCN2CCCCC2)(c2ccccc2)C1,.,-21%[9.22 µM],.,.,.
CCCOc1ccc(-c2nonc2NC(=O)COc2ccc(C)cc2)cc1OCCC,.,-6%,1%,.,.
O=C(Nc1cccc(F)c1)N1CC2(CCN(C(=O)c3ccco3)CC2)C1,.,-15%,.,.,.
Cc1ccc(/C=C2\SC(=S)N(CC3CCCO3)C2=O)o1 (configuration not stated),?,.,21µM*,17%,4%
CC(C)(C)OC(=O)N1CCC(c2c(C(=O)N3CCN(Cc4ccccc4)CC3)cnn2-c2cccc(Cl)c2)CC1,.,.,-5%,.,.
CCOc1ccc(-c2cn3ccccc3n2)cc1[N+](=O)[O-],2.2µM*,7.9µM*,2.7µM*,3.5µM*,?
CC1=NOC(=O)/C1=C/c1ccc(N(C)C)cc1,1%,.,7.6µM*,-1%,6%
COc1ccc(O)c(C(=O)CC(=O)c2ccccc2)c1,0.71µM*,1.8µM*,17µM*,0.71µM*,?
Cc1ccc(C(=O)NC2=NCCS2)cc1,3.5µM*,.,11µM*,2.8µM*,?
O=C(CCCCCN1CCN(c2ccccc2-c2ccccc2)CC1)NC1CCCc2ccccc21 (configuration not stated),-32%[46.1 µM],.,.,-31%[46.1 µM],.
CS(=O)(=O)n1nc(-c2ccc(Cl)cc2)nc1SCc1ccccc1,?,22%,.,?,15µM*
O=C1/C(=C/c2ccco2)CCC1C1CCCC1 (configuration not stated),-1%,-9%,8.5µM*,0%,23µM*
COc1ccc2cc(C#N)c(SCC(=O)N3CCCC3)nc2c1,0%,19%,-5%,-1%,?
COc1ccc2nc(NC(=O)CSc3cn[nH]n3)sc2c1,4µM*,.,6.7µM*,?,?
COc1ccc(O)c(/C=N/n2c(-c3ccco3)csc2=Nc2cccnc2)c1,2%,-13%[1.84 µM],-2%,-2%,2%
CCOc1ccc(C(=O)COC(=O)c2cccc(-n3cnnn3)c2)cc1,?,.,2.7µM*,?,23%
SMILES,Rab9 prom act,SMN2 splice enh,FLuc modulator,NPC1 promoter act,ELG1 genotox
N#C/C(=C/c1ccc(-c2cc(C(=O)O)cc(C(=O)O)c2)o1)c1nc2ccccc2s1,-3%,13%,2.1µM*,-2%,-3%
COC(=O)c1ccc2c(c1)SC1=C(CCCC1=O)N2,-2%[1.84 µM],-18%,19µM*,20%,21µM*
Cc1cc(OCc2ccc(C(=O)n3cccn3)o2)ccc1Cl,?,11µM*,?,?,?
Cc1ccnc(-n2c(C)cc(/C=N/NC(=O)COc3cccc4cccnc34)c2C)c1,-3%,.,13µM*,1%,-2%
COc1ccc(-c2ccc3c(N)c(C(=O)NCc4ccc(Cl)cc4)sc3n2)cc1,.,11µM*,7%,.,.
CC(C)(C)c1ccc(OCCC(=O)OCC(=O)NC2CC2)cc1,-8%,.,15µM*,-4%,-1%
CCn1c(NCc2cccc(Cl)c2)nc2ccccc21,.,-3%,-2%,.,.
Cc1ccc(-n2ncc(C(=O)NCCN3CCC(Cc4ccccc4)CC3)c2C2CCN(C(=O)OC(C)(C)C)CC2)cc1,.,.,-8%,.,.
COc1ccc(C2=NOC(Cn3nc(C(=O)O)cc3-c3ccccc3)C2)cc1 (configuration not stated),0%,.,0%,-1%,-2%
O=C(O)c1cccc(NC(=O)c2ccc3c(c2)C(=O)N(c2cccc([N+](=O)[O-])c2)C3=O)c1,-1%,.,3.8µM*,2%,0%
C=CCSC1=NC(=O)/C(=C/c2cccs2)S1,-5%,20%,19µM*,-8%,?
Cc1ccccc1NC(=O)Cn1c(=O)n(CCCCCC(=O)NCc2ccc3c(c2)OCO3)c(=O)c2sccc21,.,-11%,0%,.,.
Cc1ccccc1OCc1nc(-c2ccc(Br)o2)no1,8%,11%,17µM*,11%,?
COc1ccccc1-c1nnc(SCC(=O)O)n1-c1ccccc1,-7%,-6%,?,0%,-1%
CCCCNC(=O)/C(C#N)=C/c1ccc2c(c1)OCCO2,1%,14%,9.5µM*,-1%,?
O=C(CSc1ccc(-c2ccc(F)cc2)nn1)N1CCCCC1,23%,4%,?,20%,9%
O=C(c1cc(-c2ccncc2)nc2ccc(Br)cc12)N1CCN(c2ccccn2)CC1,.,-28%,17µM*,.,.
COc1cccc(-n2c(C)nc3c(cnn3-c3ccc(C)c(C)c3)c2=O)c1,.,-8%,?,.,.
COc1ccc(OCc2nc3ccccc3[nH]2)cc1,0.56µM*,11µM*,3.4µM*,1.6µM*,1.8µM*
COc1ccc(NC(=O)c2c(C)oc3ccc(O)c(CN4CCCCCC4)c23)cc1Cl,.,-12%,-9%,.,.
Cc1c(-c2nc(-c3cccnc3)no2)cccc1[N+](=O)[O-],16%,21%,?,30%,?
COc1ccccc1Nc1nc2ccc(C)cc2cc1C#N,16%,1%,12µM*,19%,1%
O=C(NCCCN1CCOCC1)c1cc(-c2ccccc2)nc2ccccc12,-1%,.,-3%,-2%,8%
O=C(CN1C(=O)NC2(CCCCCC2)C1=O)c1ccc2c(c1)OCCO2,2.8µM*,18µM*,9.5µM*,2µM*,4.1µM*
O=C(CCc1nc2ccccc2s1)OCC(=O)c1ccccc1,22%,18%,19µM*,14%,13%
CCOC(=O)CSc1nc(-c2ccc3c(c2)OCO3)ccc1C#N,0.79µM*,11%,5.4µM*,2.5µM*,?
CCN=c1scc(-c2ccc(F)cc2)n1/N=C/c1ccccn1,3.2µM*,13µM*,9.5µM*,2.5µM*,10µM*
O=C(CSc1ncc2c(n1)-c1ccccc1N(Cc1ccccc1)S2(=O)=O)Nc1ccccc1,.,.,1%,.,.
O=C(Nc1nccs1)c1ccc(CSc2ccccc2)o1,2µM*,.,5.4µM*,3.2µM*,16%
